In the supplement of paper PMC11732987, “Enantioselective OTUD7B fragment discovery through chemoproteomics screening and high-throughput optimisation” (Communications Chemistry, 2025):

Key:
Experiment in all cases: log2 ratio of Biotin-Ahx-Ub-VS probe labelling (fragment/DMSO); higher = less target engagement (more negative = stronger competition), active = hit call of the paper (q ≤ 0.05, log2 ratio ≤ -1)
Conditions in all cases: compound concentration: 200 uM; treatment time: 3 h
USP34 = USP34 (UniProt Q70CQ2)
USP34, sequence (Q70CQ2 whole entry, the tested form may be a part): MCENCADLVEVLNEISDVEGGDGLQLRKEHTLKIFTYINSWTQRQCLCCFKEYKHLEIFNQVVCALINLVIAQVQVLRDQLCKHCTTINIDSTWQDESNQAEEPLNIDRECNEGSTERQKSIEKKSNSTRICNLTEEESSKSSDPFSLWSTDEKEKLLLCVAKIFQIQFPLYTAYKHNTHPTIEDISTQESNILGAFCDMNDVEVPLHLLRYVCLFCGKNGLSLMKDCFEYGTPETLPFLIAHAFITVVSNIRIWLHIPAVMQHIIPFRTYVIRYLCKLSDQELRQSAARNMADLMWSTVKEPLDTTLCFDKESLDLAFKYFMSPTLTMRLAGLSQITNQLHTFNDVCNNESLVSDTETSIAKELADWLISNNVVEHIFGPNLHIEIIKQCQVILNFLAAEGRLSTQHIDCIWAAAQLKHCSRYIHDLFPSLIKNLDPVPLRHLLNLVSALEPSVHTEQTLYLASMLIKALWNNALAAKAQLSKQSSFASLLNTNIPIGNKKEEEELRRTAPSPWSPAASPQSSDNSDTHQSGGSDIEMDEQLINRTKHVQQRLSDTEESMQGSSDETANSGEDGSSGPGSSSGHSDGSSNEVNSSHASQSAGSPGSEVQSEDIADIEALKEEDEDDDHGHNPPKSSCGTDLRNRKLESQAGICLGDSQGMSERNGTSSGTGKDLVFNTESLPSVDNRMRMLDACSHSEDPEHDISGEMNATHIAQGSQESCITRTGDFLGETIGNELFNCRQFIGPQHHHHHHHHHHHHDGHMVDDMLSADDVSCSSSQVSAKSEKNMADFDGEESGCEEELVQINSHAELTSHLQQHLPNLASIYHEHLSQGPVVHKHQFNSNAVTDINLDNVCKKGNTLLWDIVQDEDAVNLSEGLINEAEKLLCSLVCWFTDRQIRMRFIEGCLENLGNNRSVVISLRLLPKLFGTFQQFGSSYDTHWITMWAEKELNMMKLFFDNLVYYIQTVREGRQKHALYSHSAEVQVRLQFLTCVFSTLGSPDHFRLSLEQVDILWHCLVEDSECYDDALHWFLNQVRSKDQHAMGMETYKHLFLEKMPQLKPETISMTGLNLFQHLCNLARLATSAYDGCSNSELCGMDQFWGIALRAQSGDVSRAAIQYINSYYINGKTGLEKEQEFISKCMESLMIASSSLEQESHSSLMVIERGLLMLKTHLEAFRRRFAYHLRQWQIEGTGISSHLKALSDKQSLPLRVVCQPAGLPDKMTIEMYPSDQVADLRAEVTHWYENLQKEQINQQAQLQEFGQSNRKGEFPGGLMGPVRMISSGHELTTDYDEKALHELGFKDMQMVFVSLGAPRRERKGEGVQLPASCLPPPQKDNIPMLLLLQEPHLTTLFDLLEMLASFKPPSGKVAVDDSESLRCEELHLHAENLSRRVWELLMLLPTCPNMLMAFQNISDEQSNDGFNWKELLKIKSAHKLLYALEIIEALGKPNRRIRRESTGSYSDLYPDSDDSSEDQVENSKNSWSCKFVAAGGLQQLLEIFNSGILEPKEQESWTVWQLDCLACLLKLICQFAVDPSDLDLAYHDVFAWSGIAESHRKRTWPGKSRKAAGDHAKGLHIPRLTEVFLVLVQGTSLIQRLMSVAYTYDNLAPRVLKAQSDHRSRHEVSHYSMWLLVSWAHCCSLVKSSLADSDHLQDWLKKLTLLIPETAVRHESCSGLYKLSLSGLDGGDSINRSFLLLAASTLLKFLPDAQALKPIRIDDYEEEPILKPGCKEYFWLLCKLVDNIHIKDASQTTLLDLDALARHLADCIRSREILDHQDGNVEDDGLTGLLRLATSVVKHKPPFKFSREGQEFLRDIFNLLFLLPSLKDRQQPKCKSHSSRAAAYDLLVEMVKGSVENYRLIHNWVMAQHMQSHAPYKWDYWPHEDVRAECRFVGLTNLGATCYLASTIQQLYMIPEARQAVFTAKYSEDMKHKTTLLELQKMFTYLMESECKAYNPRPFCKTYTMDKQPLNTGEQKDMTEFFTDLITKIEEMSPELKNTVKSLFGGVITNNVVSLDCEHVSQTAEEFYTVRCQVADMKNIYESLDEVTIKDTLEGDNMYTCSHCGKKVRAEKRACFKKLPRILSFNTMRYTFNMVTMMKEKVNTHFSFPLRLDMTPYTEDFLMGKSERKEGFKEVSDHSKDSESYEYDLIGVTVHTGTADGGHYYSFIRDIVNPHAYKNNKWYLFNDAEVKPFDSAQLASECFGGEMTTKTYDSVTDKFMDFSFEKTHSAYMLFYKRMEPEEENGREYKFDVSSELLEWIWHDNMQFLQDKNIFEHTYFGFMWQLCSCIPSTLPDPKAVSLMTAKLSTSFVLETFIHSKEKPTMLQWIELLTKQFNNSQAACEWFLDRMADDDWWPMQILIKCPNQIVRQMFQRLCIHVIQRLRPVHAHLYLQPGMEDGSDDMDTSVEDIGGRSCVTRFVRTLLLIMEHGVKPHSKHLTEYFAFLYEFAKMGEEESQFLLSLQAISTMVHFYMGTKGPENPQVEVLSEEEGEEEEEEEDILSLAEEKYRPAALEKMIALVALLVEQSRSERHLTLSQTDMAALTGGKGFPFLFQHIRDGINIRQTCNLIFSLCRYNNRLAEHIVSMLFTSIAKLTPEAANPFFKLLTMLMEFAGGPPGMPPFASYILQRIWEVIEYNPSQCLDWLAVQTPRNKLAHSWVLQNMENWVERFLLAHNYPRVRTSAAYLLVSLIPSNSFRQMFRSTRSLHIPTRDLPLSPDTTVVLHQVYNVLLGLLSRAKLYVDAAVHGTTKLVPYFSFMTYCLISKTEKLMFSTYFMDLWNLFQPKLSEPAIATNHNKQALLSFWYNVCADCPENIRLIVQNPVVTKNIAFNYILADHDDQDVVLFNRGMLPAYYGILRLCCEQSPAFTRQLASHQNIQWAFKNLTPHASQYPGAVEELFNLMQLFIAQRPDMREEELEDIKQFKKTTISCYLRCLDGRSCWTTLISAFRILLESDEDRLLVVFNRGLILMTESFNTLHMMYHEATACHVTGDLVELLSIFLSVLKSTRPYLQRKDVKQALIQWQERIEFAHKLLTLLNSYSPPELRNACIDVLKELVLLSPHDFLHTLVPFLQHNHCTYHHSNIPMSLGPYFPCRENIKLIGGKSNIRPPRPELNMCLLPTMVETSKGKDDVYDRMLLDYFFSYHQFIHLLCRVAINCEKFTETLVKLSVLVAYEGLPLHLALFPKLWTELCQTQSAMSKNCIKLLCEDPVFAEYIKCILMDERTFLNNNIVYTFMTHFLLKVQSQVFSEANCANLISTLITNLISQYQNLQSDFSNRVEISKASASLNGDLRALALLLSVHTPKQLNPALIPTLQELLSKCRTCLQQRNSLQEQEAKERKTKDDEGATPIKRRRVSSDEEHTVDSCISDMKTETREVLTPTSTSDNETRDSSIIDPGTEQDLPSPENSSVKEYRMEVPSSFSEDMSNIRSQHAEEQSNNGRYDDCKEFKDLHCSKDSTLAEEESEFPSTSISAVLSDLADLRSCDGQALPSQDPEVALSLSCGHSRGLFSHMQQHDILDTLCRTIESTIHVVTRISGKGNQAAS
Summary of the method: (§1)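 Each value is an average log2 ratio of fragment to vehicle, tested by unpaired t-test. The underlying Spectronaut label-free quantities were global-median-normalised, and only proteins with ≥2 unique peptides were included. Triplicate HEK293T lysate samples (495 µg) were exposed to fragment at 200 µM or vehicle for 3 h, then to Biotin-Ahx-Ub-VS at 0.5 µM final for 1 h, before NeutrAvidin enrichment of labelled DUBs, LysC and trypsin digestion, and diaPASEF LC-MS/MS.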

USP36 = target: T1, USP36 (UniProt Q9P275)
T1 sequence (whole entry): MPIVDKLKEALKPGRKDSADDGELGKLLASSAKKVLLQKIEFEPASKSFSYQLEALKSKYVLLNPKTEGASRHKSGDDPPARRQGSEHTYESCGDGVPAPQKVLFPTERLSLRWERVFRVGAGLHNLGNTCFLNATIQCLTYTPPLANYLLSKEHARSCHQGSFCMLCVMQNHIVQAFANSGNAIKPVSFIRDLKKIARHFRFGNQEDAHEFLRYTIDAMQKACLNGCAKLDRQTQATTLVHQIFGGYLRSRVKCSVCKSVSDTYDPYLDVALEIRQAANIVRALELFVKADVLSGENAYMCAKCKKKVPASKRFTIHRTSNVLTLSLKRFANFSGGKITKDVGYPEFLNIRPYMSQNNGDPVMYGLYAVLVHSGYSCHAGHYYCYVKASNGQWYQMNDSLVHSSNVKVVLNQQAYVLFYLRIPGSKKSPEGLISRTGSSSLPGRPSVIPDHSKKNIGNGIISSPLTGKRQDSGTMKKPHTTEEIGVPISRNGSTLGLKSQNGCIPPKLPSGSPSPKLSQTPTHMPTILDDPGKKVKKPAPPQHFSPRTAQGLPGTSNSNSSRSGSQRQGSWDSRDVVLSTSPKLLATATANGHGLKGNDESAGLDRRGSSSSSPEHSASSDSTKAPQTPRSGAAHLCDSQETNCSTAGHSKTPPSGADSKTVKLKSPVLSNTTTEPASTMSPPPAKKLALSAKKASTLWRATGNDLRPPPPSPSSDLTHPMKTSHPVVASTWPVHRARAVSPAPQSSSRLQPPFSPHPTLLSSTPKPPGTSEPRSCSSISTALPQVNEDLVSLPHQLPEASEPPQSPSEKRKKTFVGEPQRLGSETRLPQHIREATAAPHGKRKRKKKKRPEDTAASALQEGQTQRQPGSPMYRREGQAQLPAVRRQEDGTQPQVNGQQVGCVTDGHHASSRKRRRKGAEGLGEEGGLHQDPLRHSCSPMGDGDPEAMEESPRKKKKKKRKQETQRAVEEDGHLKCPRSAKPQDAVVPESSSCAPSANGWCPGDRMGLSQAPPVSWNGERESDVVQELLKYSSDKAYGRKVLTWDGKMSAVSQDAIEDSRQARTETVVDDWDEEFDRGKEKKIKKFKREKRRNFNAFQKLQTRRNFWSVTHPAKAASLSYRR
Summary of the method: as §1

USP38 = target: T2, USP38 (UniProt Q8NB14)
T2 sequence (whole entry): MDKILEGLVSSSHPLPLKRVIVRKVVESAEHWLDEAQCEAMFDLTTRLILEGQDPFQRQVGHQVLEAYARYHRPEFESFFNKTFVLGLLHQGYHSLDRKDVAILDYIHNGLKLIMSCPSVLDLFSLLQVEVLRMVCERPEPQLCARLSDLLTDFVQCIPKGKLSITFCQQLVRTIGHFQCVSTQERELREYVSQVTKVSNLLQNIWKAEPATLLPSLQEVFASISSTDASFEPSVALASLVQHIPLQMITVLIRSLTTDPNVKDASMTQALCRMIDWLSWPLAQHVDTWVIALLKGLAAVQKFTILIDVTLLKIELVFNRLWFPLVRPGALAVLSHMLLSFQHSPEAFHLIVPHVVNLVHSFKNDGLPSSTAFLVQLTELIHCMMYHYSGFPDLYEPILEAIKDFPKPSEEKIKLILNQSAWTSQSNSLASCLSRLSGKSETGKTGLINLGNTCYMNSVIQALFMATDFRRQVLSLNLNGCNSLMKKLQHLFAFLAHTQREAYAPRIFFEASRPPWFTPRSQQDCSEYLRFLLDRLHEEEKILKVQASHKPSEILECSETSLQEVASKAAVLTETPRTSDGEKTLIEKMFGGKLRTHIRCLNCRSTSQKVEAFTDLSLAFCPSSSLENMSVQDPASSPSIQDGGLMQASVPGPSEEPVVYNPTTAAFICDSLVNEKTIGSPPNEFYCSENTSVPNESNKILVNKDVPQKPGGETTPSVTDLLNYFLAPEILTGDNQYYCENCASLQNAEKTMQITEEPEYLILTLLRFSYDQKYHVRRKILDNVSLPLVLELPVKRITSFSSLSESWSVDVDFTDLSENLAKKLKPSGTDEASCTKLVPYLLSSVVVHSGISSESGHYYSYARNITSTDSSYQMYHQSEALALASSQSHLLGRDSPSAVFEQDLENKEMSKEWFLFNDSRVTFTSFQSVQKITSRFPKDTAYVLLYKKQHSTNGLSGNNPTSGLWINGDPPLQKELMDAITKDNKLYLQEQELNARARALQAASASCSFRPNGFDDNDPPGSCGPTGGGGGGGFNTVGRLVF
Summary of the method: as §1

USP39 = target: T3, USP39 (UniProt Q53GS9)
T3 sequence (whole entry): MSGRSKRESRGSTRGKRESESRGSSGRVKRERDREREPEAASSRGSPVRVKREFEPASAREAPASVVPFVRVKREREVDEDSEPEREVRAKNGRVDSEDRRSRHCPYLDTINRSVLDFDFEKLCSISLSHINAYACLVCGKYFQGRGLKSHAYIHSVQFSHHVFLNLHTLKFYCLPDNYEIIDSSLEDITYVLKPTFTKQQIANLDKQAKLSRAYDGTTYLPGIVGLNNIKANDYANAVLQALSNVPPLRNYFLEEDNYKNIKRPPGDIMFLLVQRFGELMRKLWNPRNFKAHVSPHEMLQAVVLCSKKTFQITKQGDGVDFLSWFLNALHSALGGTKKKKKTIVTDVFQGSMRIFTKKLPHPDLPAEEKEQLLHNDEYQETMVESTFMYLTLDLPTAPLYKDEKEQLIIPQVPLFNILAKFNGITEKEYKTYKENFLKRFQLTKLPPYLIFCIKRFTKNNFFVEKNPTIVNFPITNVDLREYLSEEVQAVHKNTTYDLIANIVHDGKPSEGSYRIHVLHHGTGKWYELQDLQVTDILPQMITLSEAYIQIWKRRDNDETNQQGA
Summary of the method: as §1

USP4 = target: T4, USP4 (UniProt Q13107)
T4 sequence (whole entry): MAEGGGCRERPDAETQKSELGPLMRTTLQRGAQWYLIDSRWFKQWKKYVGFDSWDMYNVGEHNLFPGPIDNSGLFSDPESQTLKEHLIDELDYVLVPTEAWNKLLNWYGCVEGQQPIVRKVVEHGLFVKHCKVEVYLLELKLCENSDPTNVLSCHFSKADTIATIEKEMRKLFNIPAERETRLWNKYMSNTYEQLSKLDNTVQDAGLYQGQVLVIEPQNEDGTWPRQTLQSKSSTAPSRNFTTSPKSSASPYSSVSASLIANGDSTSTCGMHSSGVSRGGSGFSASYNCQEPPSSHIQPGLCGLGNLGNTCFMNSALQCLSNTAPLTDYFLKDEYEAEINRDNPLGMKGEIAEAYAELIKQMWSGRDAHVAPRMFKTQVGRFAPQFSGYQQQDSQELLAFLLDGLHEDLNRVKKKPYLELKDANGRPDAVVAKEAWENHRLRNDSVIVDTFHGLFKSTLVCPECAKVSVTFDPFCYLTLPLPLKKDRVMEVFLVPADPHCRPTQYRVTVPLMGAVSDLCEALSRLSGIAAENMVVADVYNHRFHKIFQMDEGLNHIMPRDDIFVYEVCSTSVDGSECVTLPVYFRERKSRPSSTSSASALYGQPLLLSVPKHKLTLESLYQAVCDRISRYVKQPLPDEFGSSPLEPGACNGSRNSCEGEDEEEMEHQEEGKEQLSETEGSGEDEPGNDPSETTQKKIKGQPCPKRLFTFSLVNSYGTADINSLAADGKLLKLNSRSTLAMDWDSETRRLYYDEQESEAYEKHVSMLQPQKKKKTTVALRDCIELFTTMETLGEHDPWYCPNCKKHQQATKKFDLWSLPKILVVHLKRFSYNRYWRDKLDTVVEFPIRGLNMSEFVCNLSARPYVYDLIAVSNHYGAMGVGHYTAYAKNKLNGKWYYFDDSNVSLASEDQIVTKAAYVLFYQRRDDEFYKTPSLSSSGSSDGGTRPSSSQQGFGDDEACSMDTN
Summary of the method: as §1

Measured: log2 ratio of Biotin-Ahx-Ub-VS probe labelling

O=C(CCl)Nc1cc2c(cc1Cl)OCCO2
inactive: USP34 -0.393 | USP36 0.206 | USP38 -0.183 | USP39 -0.137 | USP4 0.122
